Cycloheximide cs: affects cycloheximide protein synthesis inhibition readout, counter-screen; hit rate 12% among 300,000; max response, %; cell reporter, cycloheximide protein synthesis inhibition counterscreen; in the data active = max response mostly above about 13%, no sharp cut-off; inactive = mostly below about 14%; also: read at 38.3 µM for the half of the compounds with a filed dose; 0% is about no effect
NS1 inh: blocks influenza NS1 protein function; Potency, µM (titrated, usually from 46.1 µM), inactives show top-dose activity, positive = more growth; hit rate 0.4% among 270,000; calls by dose curve; also: potency is read from the fitted curve at half-maximal effect; actives are rising curves; nearly all actives have a fitted effect of over 50% in size
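Compounds were scored for reversing the slow growth caused by influenza A NS1 in S. cerevisiae, measured by optical density at 600 nm. Assay medium contained 2% galactose at pH 6.0; NS1-free yeast of the same strain were the positive control.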
Sm TGR inh: inhibitors of Schistosoma mansoni thioredoxin glutathione reductase | purified TGR, DTNB reduction, TNB absorbance 405 nm | hit rate 3% among 360,000 | Q962Y6 | AID 485364 | Potency, µM (titrated, usually from 114 µM), for inactives: at the highest dose activity change, negative = inhibition, hits mostly inhibitors; also: potency is read from the fitted curve at half-maximal effect; % is scaled to controls: 0 for no effect and ±100 for the full control effect; nearly all actives have a fitted effect of over 60% in size
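First, TGR (20 nM dispensed) and NADPH were mixed with compound. Second, a 15 min room-temperature incubation followed. Third, further NADPH and then DTNB were added to start the reaction. Finally, TNB absorbance was monitored kinetically.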
Shiga toxin inh: blocks Shiga toxin action in Vero cells; hit rate 9.2% among 290,000; inhibition, % at 38.7 µM; AID 2315; Vero cells, Shiga toxin protein synthesis inhibition reporter; in the data active = inhibition mostly above about 28%, no sharp cut-off; inactive = mostly below about 43%; also: 0% is about no effect
Pf growth 48h: P. falciparum growth inhibition at 48 hours (one generation); P. falciparum luciferase growth in erythrocytes, 48 h; Potency, µM (titrated, usually from 28.7 µM), without a hit: at the top dose activity change, negative = inhibition, hits mostly inhibitors; hit rate 5.9% among 310,000; AID 504832; also: potency is read from the fitted curve at half-maximal effect; % is scaled to controls: 0 for no effect and ±100 for the full control effect
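Firefly luciferase activity from engineered P. falciparum reports growth; inhibitors lower the luminescent signal. Cultures contained 2% hematocrit erythrocytes at 0.1% final parasitemia.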
Pf growth 96h: P. falciparum growth inhibition at 96 hours; Potency, µM (doses to about 28.7 µM), for inactives: at the top dose activity change, negative = inhibition, usual class: inhibitors; hit rate 6.9% among 320,000; AID 504834; P. falciparum luciferase reporter growth, 96 h; also: potency is read from the fitted curve at half-maximal effect; % is scaled to controls: 0 for no effect and ±100 for the full control effect
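P. falciparum expressing integrated firefly luciferase grown in erythrocytes (2% hematocrit, 0.05% parasitemia final) with compounds for 96 hours at 37 C, 5% CO2. Growth inhibition read as loss of luminescence after adding luciferase detection reagent.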
Starred values were filed as active, the others as inactive; ? = inconclusive; . = no result shown; [ ] = remark or other dose. The list is not random: actives were taken first. Their share in the collection is about 21%. Unless noted, calls follow the shape of the dose curve; as a rule, active = well fitted curve in the direction sought with a large enough effect; inconclusive = small, poorly fitted or top-dose-only effect, or another doubt; inactive = no such curve, though single readings can be large; an effect the other way counts as inactive or inconclusive.

SMILES | Cycloheximide cs | NS1 inh | Sm TGR inh | Shiga toxin inh | Pf growth 48h | Pf growth 96h
NC(=O)c1ccccc1NC(=O)NC1CCCCC1 | -5.7 | -1.2% | -6.3% | 10.5 | -4.3% | 10.6%
COc1ccc(NC(=S)Nc2ccc3nc(C)c(C)nc3c2)cc1 | 2.7 | 10.9% | 22.4µM* | -7.0 | -1.7% | ?
O=C(Nc1ccc(-c2nc3ccccc3[nH]2)cc1)c1c(F)c(F)c(F)c(F)c1F | 3.0 | 6.7% | 8.3% | -4.2 | 15.2% | ?
CC(=O)Nc1ccc(-c2csc(NNC(=O)c3ccc(C)cc3)n2)cc1 | 11.1 | 6.3% | . | 6.5 | 5.7% | 13.9%
Cc1ccc(NC(=O)c2c(Nc3ccccc3C)sc(C(=O)c3ccccc3)c2N)cc1 | . | . | 8.4% | . | . | .
O=S(=O)(NC1CCCCC1N1CCN(c2ccc(F)cc2)CC1)c1ccc(Cl)cc1 (stereo unspecified) | 8.7 | -12.8% | -5.3% | 32.4 | 13.1µM* | ?
COc1ccccc1C(C(=O)NCc1ccccc1)N(C(=O)c1csnn1)C1CC1 (stereo unspecified) | -1.7 | -6.7% | -2.4% | -9.0 | -7.4% | -5.1%
CCOc1ccc(-c2cc(OC(=O)c3ccccc3)c3c(C)oc(C)c3c(=O)c2)cc1 | . | . | 50.1µM* | . | . | .
CNC(=O)c1cc(C(=O)c2ccc(C(F)(F)F)cc2F)c[nH]1 | 18.7* | . | 13.1% | 21.2 | 242.6% | 117.1%
CC1=CC(C)(C)N2C(=O)C3(N=C(N)NC(Nc4ccccc4)=N3)c3cc(C)cc1c32 (stereo unspecified) | -2.1 | -7.8% | 8.4% | -5.3 | ? | -1.2%
Oc1ccccc1-c1nc(/C=C/c2ccccc2)nn1-c1ccccc1 | 23.3* | 15.7% | 5.5% | 32.6 | ? | 0.0%
CCCCOC(=O)c1sc2nc(C)cc(C)c2c1N | 27.1* | -60.4% | -0.9% | 47.8* | 136.5% | 156.0%
CN=C1SC(C(=O)Nc2ccccc2Cl)CC(=O)N1c1ccc(OC(F)(F)Cl)cc1 (stereo unspecified) | -1.7 | . | -3.2% | -16.4 | 10.4µM* | 0.0%
CC1(C)CC(=O)C(N=Nc2cc(Cl)c(Cl)c(Cl)c2)=C(O)C1 | -3.0 | -0.5% | -1.1% | -9.8 | . | 23.6%
CC(C)(C)c1ccc(/C=N/NC(=O)CN2CCS(=O)(=O)CC2)cc1 | -0.9 | -2.4% | 3.6% | -1.4 | 7.7% | 34.9%
NS(=O)(=O)c1ccc(NC(=O)N2c3ccccc3Sc3ccccc32)cc1 | -2.5 | 2.2% | -7.4% | -9.9 | ? | 2.33µM*
Nc1ccc(C(=O)NCCCCCCNC(=O)c2ccc(N)cc2)cc1 | 7.0 | 1.5% | -8.7% | -4.5 | -1.1%[0.00184 µM] | ?
COC(=O)c1ccccc1NC(=O)c1ccccc1N(C)S(=O)(=O)c1ccccc1 | -8.4 | -12.5% | -0.5% | -6.8 | ? | -27.1%
COc1ccc(C(=O)c2sc(Nc3cccc(OC)c3)c(C(=O)Nc3cccc(C)c3C)c2N)cc1 | 1.4 | 13.3% | -2.9% | -13.6 | . | 11.7µM*
Cc1cc(NCC2CCCCC2)nc2ccccc12 | 37.8* | -17.4% | -3.4% | 50.7* | 3.29µM* | ?
Cc1cccc(-c2cccc(NC(=O)C3CCCN(C(=O)c4ocnc4C)C3)c2)c1 (stereo unspecified) | 29.0* | -12.5% | 5.7% | 40.0* | -9.2% | ?
COc1ccc(-n2c(SCc3ccc([N+](=O)[O-])cc3)nnc2-c2ccc(C)cc2)cc1 | 2.5 | 13.3% | -9.0% | 34.4 | ? | 0.0%
Cc1ccc(NC(=O)CNCc2ccccc2)c(Br)c1 | 15.9* | . | 0.0% | 157.3* | 121.9% | ?
COC(=O)c1cc(OC)c(OC)cc1NC(=O)CC1CCCCC1 | 3.8 | -7.6% | -1.3% | 2.8 | 10.4µM* | 18.5%
O=C(NCc1ccccc1)NC1(C(=O)Nc2ccc3c(c2)OCCO3)CCCCC1 | 30.1* | -3.3% | 4.3% | 70.8* | 7.2% | ?
SMILES | Cycloheximide cs | NS1 inh | Sm TGR inh | Shiga toxin inh | Pf growth 48h | Pf growth 96h
Cn1c(SCc2nc3ccccc3[nH]2)nnc1-c1cccnc1 | 14.0 | 12.3% | -2.3% | 31.2 | 7.7% | 1.85µM*
CCC(C)NC(=O)CCCN1C(=O)CCn2nc(-c3cccn3C)cc21 (stereo unspecified) | . | . | 2.8% | . | . | .
C=CCSc1nnc(Cc2cc(=O)[nH]c(=O)[nH]2)n1-c1cc(C)ccc1C | 7.8 | 7.0% | 22.4µM* | -0.5 | ? | 20.6%
O=C(N/N=C1\CC2CC=CC12)c1ccc(O)cc1 (stereo unspecified) | 29.8* | . | 4.3% | 51.0* | 17.2% | ?
c1ccc(CSc2n[nH]c(-c3ccco3)n2)cc1 | 20.0* | -96.2% | -22.4% | 81.2* | 46.4% | 71.7%
CCOc1ccc(Cl)cc1S(=O)(=O)N1CCN(c2ccc(F)cc2)CC1 | -2.6 | -69.9% | 6.7% | -5.5 | 11.7µM* | .
CC1CCCC(NC(=O)c2ccc3c(c2)NC(=O)CS3)C1C (stereo unspecified) | 7.2 | -53.5% | 0.8% | -4.1 | -2.9% | 9.1%
Cc1ccc(C(=O)N2CCC3(CC2)Oc2ccc(Cl)cc2C(=O)C32CC(c3cccnc3)=NO2)s1 (stereo unspecified) | -3.6 | 6.5% | -22.4% | -3.2 | ? | 13.1µM*
CCCCCn1c(SCC#N)nc2cc(C(=O)NCC3CCCO3)ccc2c1=O (stereo unspecified) | 4.3 | -1.4% | 6.0% | 5.5 | 7.4% | 4.65µM*
CC1SC(c2ccc(F)cc2)N(CCc2ccccc2)C1=O (stereo unspecified) | 24.1* | -6.6% | 0.0% | 42.0* | -25.8%[0.00184 µM] | -3.7%
CCN1CCN(CCCNC(=O)C2CCN(c3nnc(-n4c(C)ccc4C)s3)CC2)CC1 | -3.3 | 3.1% | -22.0% | -4.1 | -12.9% | 59.5%
CCOC(=O)c1[nH]nc(N)c1NC(=O)c1ccc(Cl)cc1Cl | 26.9* | -10.4% | 1.2% | 22.4 | -7.1% | -18.0%
COC(=O)c1c(NC(=O)CN2CCCc3ccccc32)sc(C)c1C | -2.2 | 4.1% | 0.4% | 21.6 | ? | ?
CC(=O)N1CC=C2C(C#N)=C(N)C(C#N)(C#N)[C@H](c3ccoc3)[C@H]2C1 | -1.7 | 5.0% | ? | -2.1 | -8.5% | 53.2%
COc1cccc(=O)c2c(C)oc(C)c12 | -5.0 | -1.4% | 2.7%[11.4 µM] | -10.0 | . | 20.0%
CCOC(=O)Cc1csc(NC(=S)NC(=O)CC(C)C)n1 | -2.5 | -6.5% | -5.2% | 12.5 | -16.5% | -0.2%
O=C(O)c1ccccc1-c1ccccc1C(=O)Nc1ccc(F)cc1 | -1.2 | 0.6% | -13.8% | -7.4 | . | 19.9%
CCCOc1ccc(/C=C/C(=O)Nc2ccc([N+](=O)[O-])cc2)cc1 | -3.1 | -35.8% | -24.7% | -14.8 | ? | ?
Cc1ccc(/C(N)=N/OC(=O)CCCc2ccccc2)cc1 | 56.5* | 15.8% | -2.7% | 42.7* | 27.1% | 44.6%
CCOc1ccc2c(c1)c(=O)c(S(=O)(=O)c1ccc(Cl)cc1)cn2Cc1ccccc1C | . | . | -7.9% | . | . | .
Cn1c(N)c(C(=O)CSc2nnc(-c3ccccc3F)n2N)c(=O)n(C)c1=O | 0.2 | 1.5% | -2.1% | -8.2 | ? | 10.4µM*
COc1cc(Cl)ccc1NC(=S)N(CCN1CCOCC1)C1CCN(C(C)=O)CC1 | -2.3 | . | 5.7% | -7.6 | 4.2% | ?
CCN(Cc1ccc(NC(C)=O)cc1)CC1CCCN(CCc2cccc(OC)c2)C1 (stereo unspecified) | -2.9 | -12.4% | -18.8% | -2.7 | 11.7µM* | 11.7µM*

Source: PubChem (National Center for Advancing Translational Sciences (NCATS))
